Activity calls are given as the source filed them.

The nature of this test: ATP-based viability of Huh7 replicon cells – cell-based, CellTiter-Glo luminescence, basal, 48 h, cytotoxicity control for HCV replication inhibitor project, primary screen (AID 1143).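 Also: Huh7 hepatoma cells carrying a hepatitis C replication reporter with no stimulus; test concentration not given here.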 The conditions noted are these: higher = more signal, called active from +8 up or from −8 down. A general note: A replicon is a self-replicating genome or part of one, used to study replication in cells.
On to `COC(=O)CC=C[C@@H](C)[C@@H](C=NOC(C)CN1CCCCc2nc(C)c(C)cc21)OC` (stereo partly specified), for which the z-score was -0.211 (inactive).
Next, `CCOC(=O)[C@H](CC(C)C)NC(=O)CCC1CC(OC(=O)NCc2ccc3c(c2)OCO3)CC2(CCCC(COC(=O)NCCc3ccc(Cl)cc3)O2)O1` (stereo partly specified): -0.197 (inactive); `CC(CCN1CCc2nc(-c3ccccc3)c(-c3ccccc3)cc2C1)=NO[C@H](C)c1cn([C@H](CO)Cc2ccccc2)nn1`: -2.39 (inactive); `CC(CCC(=O)OC[C@H]1O[C@H](C#Cc2ccccc2)C=C[C@@H]1Oc1ccc(C)cc1)=NO[C@H](C)c1cn([C@@H]2COC[C@H]2O)nn1`: -0.783 (inactive).
As to `CC(CCN1CCc2nc(-c3ccccc3)c(-c3ccccc3)cc2C1)=NOC(C)CN1CCCc2nc(C)c(C)cc21` (stereo unspecified), the z-score was -1.33 (inactive).
Next, `CCC1=NOC(CCC2CC(OC(=O)NCc3cccc4c3OCO4)CC3(CCCC(COC(=O)NCCc4ccc(Cl)cc4)O3)O2)C1` (stereo unspecified): -0.379 (inactive); `CCOC(=O)CCN1C(=O)[C@H]2[C@@H]3C(=CC[C@H]2C1=O)C(=O)[C@H]1O[C@H]1[C@H]3O`: -5.94 (inactive).
Consider `CON=C(C)CCC(=O)OC[C@H]1O[C@H](C#Cc2ccccc2)C=C[C@@H]1Oc1ccc(C)cc1`, for which the z-score is -1.85 (inactive).
Next, `Cc1cc2c(nc1C)CCCCN2CC(O)CN1CCCc2nc(-c3ccc(Br)cc3)ccc21` (stereo unspecified): 0.304 (inactive); `COC(=O)[C@H](C)NC(=O)CCC1CC(OC(=O)NCc2cccc3ccccc23)CC2(CCCC(COC(=O)NCCc3ccccc3OC)O2)O1` (stereo partly specified): -0.701 (inactive); `CC#CCOCCC=C1c2ccccc2[C@@H](OC)[C@@H]1C`: 0.447 (inactive).
The same measure for `CCO[C@H](c1cc(OC)cc([N+](=O)[O-])c1OC)[C@H](C)[C@@H](OC)[C@H](C)C=CCC(=O)OC`: -0.267 (inactive); for `O=C1[C@H]2[C@H]3[C@H](O)[C@H](O)CC(=NOC[C@@H](O)COCc4ccco4)[C@@H]3CC[C@H]2C(=O)N1c1cccc(Oc2ccccc2)c1`: -0.578 (inactive).
For `COC(=O)[C@@H]1CC[C@H](C)[C@@H](c2ccc(Br)cc2)N1C[C@@H](O)CN=[N+]=[N-]`, the z-score was -3.06 (inactive).
The same measure for `CCOC(=O)[C@H](Cc1ccccc1)NC(=O)CCC1CC(OC(=O)NCc2cccc3ccccc23)CC2(CCCC(COC(=O)NCC3CCCCC3)O2)O1` (stereo partly specified): -0.213 (inactive).
As for `C#CCCCON=C1[C@H]2CCn3c(=O)n([C@@H](CC)c4ccccc4)c(=O)n3[C@H]2[C@H](O)[C@@H]2O[C@H]12`, the z-score is 0.222 (inactive).
The same measure for `C[C@@H]1C=CCC(=O)OC[C@H](C)C(=O)N[C@@H](Cc2ccccc2)C(=O)OC1`: -3.11 (inactive); for `Cc1ccc2[nH]c3nc(CCCn4ccnc4-c4ccccc4)nnc3c2c1`: -0.317 (inactive); for `CC(CCN1CCc2nc(-c3ccccc3)c(-c3ccccc3)cc2C1)=NO[C@@H](C)c1cc(-c2c(C)cc(C)cc2C)no1`: -2.58 (inactive).
The same measure for `O=C1[C@H]2CCn3c(=O)n(Cc4cc5c(cc4Cl)OCO5)c(=O)n3[C@H]2[C@H](O)[C@@H]2O[C@H]12`: -0.926 (inactive).
The same measure for `CCCNC(=O)OC[C@H]1O[C@H](CCON=C[C@@H](NS(=O)(=O)c2ccc(C)cc2)[C@H](C)C=CCC(=O)OC)C=C[C@@H]1Oc1ccc(OC)cc1`: -1.47 (inactive); for `CCN1C(=O)[C@H]2[C@H]3[C@H](O)[C@H](O)CC(=NOCC[C@@H]4C=C[C@H](OC(C)=O)[C@@H](COC(C)=O)O4)[C@@H]3CC[C@H]2C1=O`: -0.0735 (inactive).
As to `COc1ccc(O[C@H]2C=C[C@@H](c3ccccc3)O[C@@H]2COC(=O)CCC(C)=NOC[C@@H](O)COCc2ccco2)cc1`, the z-score was -1.42 (inactive).
For `CC(C)[C@@H](OCc1ccccc1)[C@H](C)C=NOC[C@@H](O)[C@H]1O[C@@H]2OC(C)(C)O[C@@H]2[C@H]1O`, the z-score was 0.226 (inactive).
The same measure for `O=C1C2=CC[C@H]3C(=O)N(Cc4ccccc4)C(=O)[C@H]3[C@H]2[C@H](O)[C@@H]2O[C@H]12`: -6.84 (inactive).
Next, `COC(=O)[C@H](C)NC(=O)CCC1CC(OC(=O)NCc2ccc3c(c2)OCO3)CC2(CCCC(COC(=O)NCc3ccccc3)O2)O1` (stereo partly specified): -0.268 (inactive).
The same measure for `CC(C)CON=C1C[C@@H](O)[C@@H](O)[C@@H]2[C@@H]3C(=O)N(Cc4ccccc4)C(=O)[C@@H]3CC[C@H]12`: -1.75 (inactive); for `O=C1[C@H]2[C@H]3[C@H](O)[C@H](O)CC(=NO[C@@H]4O[C@H](CO)[C@@H](O)[C@H](O)[C@H]4O)[C@H]3CC[C@H]2C(=O)N1c1ccc(F)cc1F`: -1.9 (inactive); for `CC(=O)OC[C@H]1O[C@@H](ON=C2[C@H]3CCn4c(=O)n(-c5ccccc5)c(=O)n4[C@H]3[C@H](O)[C@@H]3O[C@H]23)[C@H](OC(C)=O)[C@@H](OC(C)=O)[C@@H]1OC(C)=O`: 1.03 (inactive).
Turning to `C#CCCCON=C1C[C@@H](O)[C@@H](O)[C@@H]2[C@@H]3C(=O)N([C@@H](C)c4ccccc4)C(=O)[C@@H]3CC[C@@H]12`, the z-score is 0.341 (inactive).
The same measure for `O=C1[C@H]2[C@H]3[C@H](O)[C@H](O)CC(=NOC[C@@H](O)COCc4ccco4)[C@@H]3CC[C@H]2C(=O)N1C1CCCCC1`: -0.234 (inactive); for `C[C@]12CCC3c4ccc(OCC5CO5)cc4CCC3C1CC[C@@H]2O` (stereo partly specified): -1.78 (inactive); for `CCOC(=O)CCN1C(=O)[C@H]2[C@H]3[C@H](O)[C@H](O)CC(=NO[C@@H]4O[C@H](CO)[C@@H](O)[C@H](O)[C@H]4O)[C@H]3CC[C@H]2C1=O`: 0.38 (inactive).
The same measure for `C=CCOCC1CN2[C@@H](CC[C@@H](C)[C@@H]2c2ccc(Br)cc2)C(=O)O1` (stereo partly specified): -0.0112 (inactive); for `CO[C@H]1COC(=O)[C@H](C)COC(=O)[C@@H](OCc2ccccc2)C=C[C@@H]1C`: -0.108 (inactive).
Next, `CC(C)=NOC(C)CN1CCCc2nc(C)c(C)cc21` (stereo unspecified): 0.431 (inactive).

Values taken from PubChem BioAssay.
